RORg inh: blocks mouse ROR gamma transcriptional activity; P51450; Drosophila S2 Gal4-RORgamma UAS-luciferase reporter, 20 h; Potency, µM (top dose mostly 53.6 µM), actives largely listed as inhibitors; hit rate 5.4% among 310,000; further: nearly all actives have a fitted effect of over 60% in size
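Compounds are pin-transferred onto Drosophila Schneider cells expressing a copper-inducible Gal4–ROR gamma transactivation domain fusion. After 1 hr, copper sulfate is added to 700 uM final; luciferase is read 20 hr later.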
TDP1 cell noCPT: qHTS for Inhibitors of human tyrosyl-DNA phosphodiesterase 1 (TDP1): qHTS in cells in absence of CPT. DT40 Tdp1-/- hTDP1 cells, no CPT, ATP luminescence, 48 h. Potency, µM (top dose mostly 46.2 µM), actives largely listed as inhibitors. hit rate 15% among 420,000. AID 686978, 2013; further: nearly all actives have a fitted effect of over 55% in size
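Luminescent ATP content (CellTiter-Glo) served as the growth readout. Knockout chicken DT40 cells expressing human TDP1 were exposed to compounds without camptothecin for a minimum 48 hr at 37 °C.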
DT40 TDP1 CPT: growth inhibition of DT40 Tdp1-/-;hTDP1 cells with camptothecin (screen for TDP1 inhibitors). AID 686979. Potency, µM (top dose mostly 46.2 µM), most hits filed as inhibitors. hit rate 12% among 420,000. chicken DT40 Tdp1-/-;hTDP1 cells + 20 nM CPT, ATP luminescence, 48 h; further: nearly all actives have a fitted effect of over 55% in size
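Cell growth measured by CellTiter-Glo luminescence after a minimum 48 h, 37 C compound exposure with 20 nM CPT in Tdp1-knockout DT40 cells stably expressing hTDP1, seeded 400/well; qHTS titration format.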
TDP1 block: blocks human tyrosyl-DNA phosphodiesterase 1; Q9NUW8; hit rate 0.28% among 350,000; recombinant TDP1, AlphaScreen DNA substrate cleavage; Potency, µM (highest dose often 130 µM), actives largely listed as inhibitors; further: nearly all actives have a fitted effect of over 40% in size
Target sequence (Q9NUW8 whole entry, looked up): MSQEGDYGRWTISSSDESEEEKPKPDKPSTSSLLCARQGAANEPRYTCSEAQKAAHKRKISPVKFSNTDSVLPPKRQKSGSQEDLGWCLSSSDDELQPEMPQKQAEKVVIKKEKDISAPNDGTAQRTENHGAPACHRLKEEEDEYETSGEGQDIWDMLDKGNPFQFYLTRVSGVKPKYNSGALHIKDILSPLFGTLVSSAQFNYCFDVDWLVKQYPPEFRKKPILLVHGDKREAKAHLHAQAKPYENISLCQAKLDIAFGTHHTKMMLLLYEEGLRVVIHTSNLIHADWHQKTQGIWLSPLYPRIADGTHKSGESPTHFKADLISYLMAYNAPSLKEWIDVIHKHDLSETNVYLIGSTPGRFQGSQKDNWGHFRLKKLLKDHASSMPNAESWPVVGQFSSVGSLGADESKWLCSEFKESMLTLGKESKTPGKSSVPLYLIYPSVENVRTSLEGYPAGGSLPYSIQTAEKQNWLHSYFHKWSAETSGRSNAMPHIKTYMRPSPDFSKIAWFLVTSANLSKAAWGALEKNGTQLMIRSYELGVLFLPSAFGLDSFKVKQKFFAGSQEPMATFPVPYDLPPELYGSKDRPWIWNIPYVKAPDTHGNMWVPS
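E. coli-derived human Tdp1, 1 nM final. Cpd preinc 15 min RT; substrate 15 nM final, 5 min RT; AS bead mix 10 ug/ml final, 10 min RT. Signal loss = tyrosine-FITC cleavage. No-enzyme wells = max signal.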
Gal4-VP16 FLuc: Gal4-VP16 reporter inhibition counter-screen. Potency, µM (series often up to 53.6 µM), usual class: inhibitors. Drosophila S2 Gal4-VP16 UAS-luciferase, luminescence, 20 h. hit rate 3.5% among 310,000;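 further: Gal4-VP16 expression switched on by copper sulfate through the metallothionein promoter; nearly all actives have a fitted effect of over 50% in size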
Hits are given with their value; – = inactive; ? = inconclusive; · = no result shown; ! = a repeat was not active; [ ] = dose if it differs, or a comment. This is a sample that favours compounds with a hit; in the whole collection about 19% have one here. The call rests on the fitted dose curve; in most records, active means well fitted curve in the direction sought with a large enough effect; inconclusive means small, poorly fitted or top-dose-only effect, or another doubt; inactive means no such curve, though single readings can be large; an effect the other way counts as inactive or inconclusive.

SMILES | RORg inh | TDP1 cell noCPT | DT40 TDP1 CPT | TDP1 block | Gal4-VP16 FLuc
CS(=O)(=O)NNP(=O)(NNS(C)(=O)=O)NC(=O)c1ccc(Br)cc1 | – | – | – | – | –
CCCN(CCC)c1c([N+](=O)[O-])cc(S(N)(=O)=O)cc1[N+](=O)[O-] | – | 31µM | ? | – | ?
CCn1c(O)c(/C=N/NC(=O)c2ccccc2)c(=O)n(CC)c1=S | ? | 29µM | ? | – | ?
Clc1ccc2c(c1)C(c1ccccc1Cl)=NCc1nnc(N3CCN(CCSc4ccccc4)CC3)n1-2 | – | ? | 26µM | – | –
CCOP(=O)(Cc1cc(C(C)=O)c(C)o1)OCC | – | – | – | – | –
Cc1ccc2c(CN3CC=C(c4ccccc4)CC3)cc(=O)oc2c1C | – | 23µM | ? | – | –
CC(=O)O[C@H]1CC[C@H]2[C@@H]3CCC4=CC(=O)CCC4=C3C=C[C@]12C | – | – | ? | · | –
COC(=O)[C@@]1(C)CC[C@]2(C)CC[C@@]3(C)C(=CC(=O)C4[C@@]5(C)CC[C@H](O)C(C)(C)[C@@H]5CC[C@]43C)[C@H]2C1 (some centres undefined) | – | ? | – | – | –
CC1(C)COC(Nc2cccc(Cl)c2)=N1 | – | – | – | – | –
COc1ccc(OC)c(NC(=O)Cn2cc(C(=O)c3ccccc3)c3ccccc32)c1 | · | ? | ? | – | ·
C/C=C1/C[N@@+]2(C)CC[C@]34C(=C(C=O)[C@H]1C[C@H]32)Nc1ccccc14 | · | – | – | – | ·
O=C1NC(=O)C(CCc2ccncc2)(CCc2ccccn2)C(=O)N1c1ccc(Br)cc1 (centres undefined) | – | 9.2µM | 10µM | – | –
CCOC(=O)COc1ccc(/C=C2\C(=O)NC(=S)N(c3ccc(OC)cc3)C2=O)cc1OC | – | – | – | · | –
C=CCc1cc(OC)c2c(c1)OCO2 | – | – | – | – | –
CCCN(CCC)C(=O)C(CCC(=O)OCCCN1CCN(CCOC(=O)Cc2c(C)n(C(=O)c3ccc(Cl)cc3)c3ccc(OC)cc23)CC1)NC(=O)c1ccccc1 (centres undefined) | · | 10.6µM | 13.3µM | · | ·
Cc1ccc2cc(CNCCc3ccccc3C)c(=O)[nH]c2c1 | ? | 18µM | ? | – | –
Cc1ccc(NC(=O)CN2C(=O)CN=C(c3ccccc3)c3ccccc32)cc1Cl | · | ? | 23µM | – | ·
CC(C)[C@H](CO)Nc1nc(Nc2cccc(Cl)c2)c2ncn(C(C)C)c2n1 | 14µM | 9.4µM | 9.4µM | – | –
CCOc1ccc(NC(=O)c2cc3c(C)nn(-c4ccccc4)c3s2)cc1 | · | 10µM | 21µM | · | ·
CCC(=O)c1cn(Cc2ccccc2)c2ccccc12 | – | ? | – | – | –
Cc1ccsc1CNCCc1ccccc1F | – | – | – | – | –
C=CC(=O)OCCN(C)C | – | · | · | – | –
COC(=O)CSC1=NP(=S)(SCC(=O)OC)N2CCCC2=C1C#N (centres undefined) | – | ? | – | – | –
CNC(=O)Oc1cc2c(cc1C(C)(C)C)CCC2 | · | 16µM | 16µM | · | ·
CCC(=NCCO)c1c(O)n(C2CCCCC2)c(=O)[nH]c1=O | – | – | – | – | –
SMILES | RORg inh | TDP1 cell noCPT | DT40 TDP1 CPT | TDP1 block | Gal4-VP16 FLuc
Clc1ccc(C(Cn2ccnc2)OCc2csc3c(Cl)cccc23)c(Cl)c1 (centres undefined) | · | 13µM | 23µM | · | ·
O=C1NC(=O)C(=Cc2ccc(SC3CCCCC3)o2)C(=O)N1 | – | ? | 16µM | ? | –
CN1CCc2nc(N)c(C#N)c(-c3ccccc3)c2C1 | – | – | – | – | –
Ic1ccccc1CN[C@@H]1C2CCN(CC2)[C@@H]1C(c1ccccc1)c1ccccc1 | · | 6.51µM | 11.6µM | · | ·
Cc1ccccc1CN1C(=O)CN=C(c2ccccc2)c2cc(Cl)ccc21 | · | 18µM | ? | – | ·
COC(=O)C1=C(c2ccc(Cl)c(C(F)(F)F)c2)C[C@@H]2CC[C@H]1N2C(=O)NCc1cc(C)oc1C(F)(F)F | · | 21µM | ? | – | ·
CSc1ccccc1C(=O)C1CCCN(Cc2ccccn2)C1 (centres undefined) | 11µM | ? | – | – | –
COC(=O)C1=C(c2ccc3ccccc3c2)C[C@@H]2CC[C@H]1N2C | · | – | ? | – | ·
CCC(=NCc1ccco1)c1c(O)n(-c2ccccc2)c(=O)[nH]c1=O | – | – | – | – | –
COC(=O)C1=C(c2ccc(F)cc2OCc2ccccc2)C[C@@H]2CC[C@H]1N2C(=O)NCc1cc(C)oc1C(F)(F)F | · | ? | 20.6µM | – | ·
C[C@@H]1CN(C2CCC(C#N)(c3ccc(F)cc3)CC2)CC[C@]1(C(=O)O)c1ccccc1 (some centres undefined) | · | – | – | · | ·
CC1C(OC(=O)CCC(=O)NC(C)(C)CO)O[C@H]2OC3(C)CC[C@H]4[C@H](C)CCC1C24OO3 (some centres undefined) | – | 0.037µM | 0.82µM | · | –
CCN(CC)P(=S)(c1c(C)nc2ccccn12)c1c(C)nc2ccccn12 | ? | ? | 26µM | – | –
CC(Cc1ccccc1)NC(=O)c1ccc(N)cc1 (centres undefined) | – | – | – | · | –
CN1C[C@H](C(=O)N[C@]2(C)O[C@]3(O)[C@H]4CCCN4C(=O)[C@H](Cc4ccccc4)N3C2=O)C[C@H]2c3cccc4[nH]cc(c34)C[C@@H]21 | – | · | · | –[21 µM] | –
Cc1cccc(-n2c(/C=C/c3cn(C)c4ccccc34)nc3ccccc3c2=O)c1 | · | 9.2µM | 6.5µM | –[12.3 µM] | ·
CCc1cccc(NC(=O)C2CCN(S(=O)(=O)c3ccc(Br)s3)CC2)c1 | · | ? | ? | – | ·
CSc1ccc(CN2CCN(C(=O)COc3ccc(C)cc3)CC2)cc1 | – | 18µM | ? | – | –
O=C1/C(=C/c2cccnc2)SC(=NCc2ccccc2)N1Cc1ccccc1 | ? | – | – | – | –
CO/C1=C\C(C)=C\[C@@H](C)[C@@H](O)[C@@H](C)C/C(C)=C/C=C/[C@H](OC)[C@@H]([C@@H](C)[C@@H](O)[C@H](C)[C@@]2(O)C[C@@H](O)[C@H](C)C(C(C)C)O2)OC1=O (some centres undefined) | 6.31µM | · | · | – | 7.08µM
Cn1c(O)c(C(=N)COc2ccccc2)c(=O)n(C)c1=O | – | – | – | – | –
CC(=NCCC(c1ccccc1)c1ccccc1)c1c(O)n(C)c(=O)n(C)c1=O | – | 13µM | 21µM | – | –
COc1cc(/C=N/NP(=S)(c2ccccc2)c2ccccc2)ccc1O | – | – | – | – | –
Cc1ccc(-n2c(O)c(C=NCCCn3ccnc3)c(=O)[nH]c2=O)cc1 | – | – | – | – | –
Fc1cccc(F)c1CN1CCN(c2ccc(Cl)cc2)CC1 | – | – | – | · | –
SMILES | RORg inh | TDP1 cell noCPT | DT40 TDP1 CPT | TDP1 block | Gal4-VP16 FLuc
CC(=O)c1ccc(-c2ccccc2)cc1 | – | – | – | – | ?
CCCCn1c(O)c(C(CC)=Nc2cccc(C(=O)O)c2)c(=O)[nH]c1=O | – | – | – | – | –
CC1CCCCN1CC(=O)c1ccc2cc[nH]c2c1 (centres undefined) | – | – | – | – | –
c1ccc2sc(C3(N4CCCCC4)CCCCC3)cc2c1 | – | 18µM | 27µM | – | –
c1ccc(SSc2ccccc2)cc1 | – | 12µM | 12µM | – | –
O=C(N/N=C/C1C(=O)NC(=S)N(c2ccccc2)C1=O)c1cc(Br)c(O)c(Br)c1 (centres undefined) | – | ? | 16µM | – | –
Cc1ccccc1N1CCN(Cc2ccc3c(c2)OCO3)CC1 | ? | ? | ? | · | –
Cc1cccc(CCNCc2cc3cccc(C)c3[nH]c2=O)c1 | ? | 13µM | 8.2µM | – | 7.9µM

Assay outcomes as filed in PubChem.
